# The source made the active and inactive calls. Rule for the calls: active = hit-call score of the fitted dose curve at least 0.9, where 1 is the maximum; inactive = score below 0.9.
# Read-out: Cytochrome P450 (CYP1A2), CYP1A2 (gene 1544)
# Test: LTEA_HepaRG_CYP1A2: Life Technologies and Expression Analysis (LTEA) Assay for Cytochrome P450 (CYP1A2) using HepaRG (AID 2283479);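 for AC50: TaqMan qRT-PCR transcript level normalized to ACTB GAPDH and POLR2A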
# Conditions: mRNA level, 48 h; actives raise or lower the signal
# Procedure: LTEA_HepaRG is a cell based, multiplexed-readout assay that uses HepaRG, a human liver cell line, with measurements taken at 48 hours after chemical dosing on a 96-well plate.LTEA_HepaRG_CYP1A2 is one of 102 assay component(s) measured in the LTEA HepaRG cell culture assay. It is a marker of NR mediated metabolism.Data from the assay component LTEA_HepaRG_CYP1A2 was analyzed into 1 endpoint. This assay endpoint, LTEA_HepaRG_CYP1A2, was analyzed with bidirectional fitting relative to DMSO as the negative control and baseline of activity. Using a type of inducible reporter, measures of mRNA induction for gain or loss-of-signal activity can be used to understand regulation of transcription factor activity. To generalize the intended target to other relatable targets, this assay endpoint is annotated to the cyp intended target family, where the subfamily is xenobiotic metabolism.
# A total of 1060 chemcials from the ToxCast library were tested in eight-point concentration-response experiments. Cell culture and cytotoxicity assays were conducted at Thermo Fisher Scientific's Custom Services facility (Madison, WI). A single lot of human HepaRG cells (Thermo Fisher Scientific, Frederick, MD) was used for the cell culture experiments. 96-well format collagen type I coated plates of human HepaRG cells were prepared using established methods. Briefly, cryopreserved HepaRG cells were thawed, plated at a density of approximately 100,000 cells/well in HepaRG Thaw, Plate, and General Purpose media (HPRG770, Thermo Fisher Scientific), and incubated for 48 hours. 0.5% DMSO was selected as vehicle control to balance the requisite need of DMSO in HepaRG cultures to maintain differentiation (for example, baseline metabolism, proportions of hepatocytes vs. cholangiocytes), while enabling further hepatic receptor pathway activation (for example, PXR and CAR) in response to chemical exposure. 48 hours after plating, the culture medium was replaced with HepaRG Serum-Free Incudtion Media. Cells were exposed to each test chemical in duplicate and maintained in CO2 incubators for another 48 hours. Chemical plates were thawed to room temperature and 200x concentrations of treatment groups were prepared. 8-point conentration-reponse curves were made with the highest exposure at 100 uM, followed by half-log dilutions, all in 0.5% DMSO. Each test plate contained variouse controls, induction positive controls (1mM phenobarbital), cytotoxicity positive controls ([…] aflatoxin B1), vehicle controls (0.5% DMSO), and total lysis controls (0.5% DMSO). Cell morphology images were taken using an Essen IncuCyte FLR automated microscope, with six 96-well plates imaged in about 24 minutes. Images were captured and exported and JPEG files. Spent culture media was transfered to black-well plates for the LDH assay, and remaining media was sorted at -80 C for later use. Cells were treated with RLT buffer and frozen until shipped for gene expression analysis. Total RNA was isolated from the cell suspension in 75 uL of Buffer RLT (Qiagen, Germantown, MD 20874) by Quintiles/Expression Analysis (Durham, NC) using a custom isolation procedure. Total RNA from each plate well was transferred to a preamplification plate. Fluidigm's 96.96 Dynamic ArrayTM (Fluidigm, Amsterdam, the Netherlands) technology was used for gene expression analyses by quantitative reverse transcription polymerase chain reaction (qRT-PCR, performed by Quintiles/Expression Analysis, Durham, NC)89. Standard TaqManTM Assays (Applied Biosystems/ThermoFisher Scientific, Foster City, CA) were used to assess the expression of 93 genes selected based on their selectivity and sensitivity to important hepatic receptors known to be modulated by environmental chemicals; importance in human hepatocyte functionality; and hepatotoxicity. […]
SMILES,AC50,outcome
CCOP(=S)(OCC)Oc1nc(Cl)n(C(C)C)n1,11.3 µM (active),–
CCOC(=O)C(C)OC(=O)c1cc(Oc2ccc(C(F)(F)F)cc2Cl)ccc1[N+](=O)[O-] (stereo not given),–,inactive
CC(C)=CC1C(C(=O)OCc2coc(Cc3ccccc3)c2)C1(C)C (stereo not given),–,inactive
CC1(C)C(C=C(Cl)Cl)C1C(=O)OC(C#N)c1cccc(Oc2ccccc2)c1 (stereo not given),21.9 µM (active),–
Cc1c(COC(=O)[C@@H]2[C@H](/C=C(\Cl)C(F)(F)F)C2(C)C)cccc1-c1ccccc1,76.3 µM (active),–
Clc1nc(Cl)nc(Nc2ccccc2Cl)n1,20.1 µM (active),–
Nc1cnn(-c2ccccc2)c(=O)c1Cl,80.6 µM (active),–
N#Cc1c(Cl)cccc1Cl,–,inactive
CS(=O)(=O)c1cc(C(F)(F)F)ccc1C(=O)c1cnoc1C1CC1,–,inactive
OC(c1ccc(Cl)cc1)(c1ccc(Cl)cc1)C(Cl)(Cl)Cl,–,inactive
CCCCC(C#N)(Cn1cncn1)c1ccc(Cl)cc1 (stereo not given),19.3 µM (active),–
CCOP(=O)(OCC)Oc1nc(Cl)c(Cl)cc1Cl,–,inactive
CC(C)N1C(=O)c2ccccc2NS1(=O)=O,–,inactive
COc1ccc(-c2ccccc2)cc1NNC(=O)OC(C)C,74.5 µM (active),–
CCOc1cc(C(C)(C)C)ccc1C1COC(c2c(F)cccc2F)=N1 (stereo not given),–,inactive
CN=C=S,–,inactive
CC(C)(C)C(=O)C(Oc1ccc(Cl)cc1)n1cncn1 (stereo not given),–,inactive
CCC(C)n1c(=O)[nH]c(C)c(Br)c1=O (stereo not given),8.92 µM (active),–
CC(C)C1(C)N=C(c2ncccc2C(=O)O)NC1=O (stereo not given),–,inactive
O=C(Nc1ccccc1-c1ccc(Cl)cc1)c1cccnc1Cl,–,inactive

SMILES,AC50,outcome
COCc1cnc(C2=NC(C)(C(C)C)C(=O)N2)c(C(=O)O)c1 (stereo not given),–,inactive
O=P(O)(O)CCCl,–,inactive
CNC(=O)N(C)c1nnc(C(C)(C)C)s1,50 µM (active),–
CN/C(=N\[N+](=O)[O-])NCc1cnc(Cl)s1,–,inactive
Clc1cccc(C(Cl)(Cl)Cl)n1,–,inactive
CCNC(=O)NC(=O)C(C#N)=NOC,–,inactive
N#CN=C1SCCN1Cc1ccc(Cl)nc1,–,inactive
COP(=S)(OC)SCn1nnc2ccccc2c1=O,33.6 µM (active),–
COC(=O)c1c(C(F)F)nc(C(F)(F)F)c(C2=NCCS2)c1CC(C)C,50 µM (active),–
CC(C)Nc1nc(Cl)nc(NC(C)C)n1,–,inactive
COCC(C)N(C(=O)CCl)c1c(C)csc1C (stereo not given),–,inactive
CCN(CC)c1nc(C)cc(OP(=S)(OC)OC)n1,38 µM (active),–
O=c1n(Cl)c(=O)n(Cl)c(=O)n1Cl,50 µM (active),–
COC(=O)NS(=O)(=O)c1ccc(N)cc1,–,inactive
O=C1C2CC=CCC2C(=O)N1SC(Cl)(Cl)Cl (stereo not given),–,inactive
Cn1c(-c2ccccc2)cc(-c2ccccc2)[n+]1C,13.2 µM (active),–
N#Cc1c[nH]cc1-c1cccc2c1OC(F)(F)O2,21.3 µM (active),–
CC(C)NC(=O)N1CC(=O)N(c2cc(Cl)cc(Cl)c2)C1=O,8.18 µM (active),–
Cc1cc(C)nc(Nc2ccccc2)n1,88.8 µM (active),–
CC1(C)CON(Cc2ccccc2Cl)C1=O,–,inactive
